Test results taken from PubChem BioAssay (NCATS).
Records with an inconclusive call do not appear. The source made the active and inactive calls. Calls come from the whole dose curve; as a rule, active = well fitted curve in the direction sought with a large enough effect; inconclusive = small, poorly fitted or top-dose-only effect, or another doubt; inactive = no such curve, though single readings can be large; an effect the other way counts as inactive or inconclusive.

How the values were obtained:
MCC-13 = assay: qHTS assay to identify novel small-molecules to repurpose for Merkel cell carcinoma treatment (AID 1296009); settings: MCC and control cell lines, CellTiter-Glo viability, 72 h; series mostly up to 46 µM; note: nearly all actives have a fitted effect of over 60% in size
How it was run: (§1)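 Luminescence from CellTiter-Glo, read 10 min after addition at room temperature, reported viability following a 72 hr, 37 degree celsius treatment with NPC or MIPE compounds in titration; values normalized to plate controls.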

MCC-26 = assay: as above; settings: MCC and control cell lines, CellTiter-Glo viability, 72 h; series mostly up to 46 µM
How it was run: as §1

MKL-1 = assay: as above; settings: MCC and control cell lines, CellTiter-Glo viability, 72 h; series mostly up to 46 µM
How it was run: as §1

MKL-2 = assay: as above; settings: MCC and control cell lines, CellTiter-Glo viability, 72 h; series mostly up to 46 µM
How it was run: as §1

UISO = assay: as above; settings: MCC and control cell lines, CellTiter-Glo viability, 72 h; series mostly up to 46 µM
How it was run: as §1

WaGa = assay: as above; settings: MCC and control cell lines, CellTiter-Glo viability, 72 h; series mostly up to 46 µM
How it was run: as §1

C33A = assay: Primary qHTS to identify gynecologic anti-cancer compounds using libraries of approved drugs and bioactive compounds (AID 1345084); settings: Gynecologic cancer cell panel viability, ATPlite luminescence, 48 h; series mostly up to 57.5 µM; note: nearly all actives have a fitted effect of over 55% in size
How it was run: (§2)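 48 h compound exposure at 37 C, 5% CO2; five-point qHTS. ATPlite luminescence readout of cell ATP.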

CAOV3 = assay: as above; settings: Gynecologic cancer cell panel viability, ATPlite luminescence, 48 h; series mostly up to 57.5 µM
How it was run: as §2

CASKI = assay: as above; settings: Gynecologic cancer cell panel viability, ATPlite luminescence, 48 h; series mostly up to 57.5 µM
How it was run: as §2
% is set by controls: 0 for no effect and ±100 for the full control effect.

CN1CCN(CC(=O)N2c3ccccc3C(=O)Nc3cccnc32)CC1
inactive: activity change, negative = cytotoxicity (MCC-13) 8.41% [at 4.84 µM] | activity change, negative = cytotoxicity (MCC-26) 1.14% [at 4.84 µM] | activity change, negative = cytotoxicity (MKL-1) -1.15% [at 4.84 µM] | activity change, negative = cytotoxicity (MKL-2) 15.9% [at 4.84 µM] | activity change, negative = cytotoxicity (UISO) 0.833% [at 4.84 µM] | activity change, negative = cytotoxicity (WaGa) 4.82% [at 4.84 µM] | activity change, negative = cytotoxicity (C33A) -17.4% [at 6.55 µM] | activity change, negative = cytotoxicity (CAOV3) 6.09% [at 6.55 µM] | activity change, negative = cytotoxicity (CASKI) 7.9% [at 6.55 µM]

NC/C=C/C(=O)O
inactive: Potency (MCC-13) | Potency (MCC-26) | Potency (MKL-1) | Potency (MKL-2) | Potency (UISO) | Potency (WaGa) | Potency (C33A) | Potency (CAOV3) | Potency (CASKI)

NC(Cc1ccc(Cl)cc1)C(=O)O (configuration not stated)
inactive: activity change, negative = cytotoxicity (MCC-13) 20.3% [at 0.597 µM] | activity change, negative = cytotoxicity (MCC-26) 17.1% [at 0.597 µM] | activity change, negative = cytotoxicity (MKL-1) 8.15% [at 0.597 µM] | activity change, negative = cytotoxicity (MKL-2) 20% [at 0.597 µM] | activity change, negative = cytotoxicity (UISO) 36.5% [at 0.597 µM] | activity change, negative = cytotoxicity (WaGa) 12.8% [at 0.597 µM] | activity change, negative = cytotoxicity (C33A) 13.6% [at 0.462 µM] | activity change, negative = cytotoxicity (CAOV3) 0.059% [at 0.462 µM] | activity change, negative = cytotoxicity (CASKI) 7.36% [at 0.462 µM]

CCN(CC)CCNC(=O)c1cc(S(C)(=O)=O)ccc1OC
inactive: Potency (MCC-13) | Potency (MCC-26) | Potency (MKL-1) | Potency (MKL-2) | Potency (UISO) | Potency (WaGa) | Potency (C33A) | Potency (CAOV3) | Potency (CASKI)

CCCN1C[C@H](CSC)C[C@@H]2c3cccc4[nH]cc(c34)C[C@H]21
inactive: Potency (MCC-13) | Potency (MCC-26) | Potency (MKL-1) | Potency (MKL-2) | Potency (UISO) | Potency (WaGa) | Potency (C33A) | Potency (CAOV3) | Potency (CASKI)

CN(C(=O)CCCOc1ccc2[nH]c(=O)ccc2c1)C1CCCCC1
inactive: Potency (MCC-13) | Potency (MCC-26) | Potency (MKL-1) | Potency (MKL-2) | Potency (UISO) | Potency (WaGa) | Potency (C33A) | Potency (CAOV3) | Potency (CASKI)

Cc1ccc(Cl)c(Nc2ccccc2C(=O)O)c1Cl
inactive: Potency (MCC-13) | Potency (MCC-26) | Potency (MKL-1) | Potency (MKL-2) | Potency (UISO) | Potency (WaGa) | Potency (C33A) | Potency (CAOV3) | Potency (CASKI)

CCN1CCc2nc(N)oc2CC1
inactive: Potency (MCC-13) | Potency (MCC-26) | Potency (MKL-1) | Potency (MKL-2) | Potency (UISO) | Potency (WaGa) | Potency (C33A) | Potency (CAOV3) | Potency (CASKI)

NC1=NCC2c3ccccc3Cc3ccccc3N12 (configuration not stated)
inactive: Potency (MCC-13) | Potency (MCC-26) | Potency (MKL-1) | Potency (MKL-2) | Potency (UISO) | Potency (WaGa) | Potency (C33A) | Potency (CAOV3) | Potency (CASKI)

C[C@@H](O)[C@H]1C(=O)N2C(C(=O)O)=C(SCCN=CN)C[C@H]12
inactive: Potency (MCC-13) | Potency (MCC-26) | Potency (MKL-1) | Potency (MKL-2) | Potency (UISO) | Potency (WaGa) | Potency (C33A) | Potency (CAOV3) | Potency (CASKI)

CCO/C([O-])=N/c1c[n+](N2CCOCC2)no1
inactive: Potency (MCC-13) | Potency (MCC-26) | Potency (MKL-1) | Potency (MKL-2) | Potency (UISO) | Potency (WaGa) | Potency (C33A) | Potency (CAOV3) | Potency (CASKI)

CN(C)CCOC(=O)COc1ccc(Cl)cc1
inactive: Potency (MCC-13) | Potency (MCC-26) | Potency (MKL-1) | Potency (MKL-2) | Potency (UISO) | Potency (WaGa) | Potency (C33A) | Potency (CAOV3) | Potency (CASKI)

N[C@@H](COP(=O)(O)O)C(=O)O
inactive: Potency (MCC-13) | Potency (MCC-26) | Potency (MKL-1) | Potency (MKL-2) | Potency (UISO) | Potency (WaGa) | Potency (C33A) | Potency (CAOV3) | Potency (CASKI)

CN1C(=O)CC[C@H]1c1cccnc1
inactive: Potency (MCC-13) | Potency (MCC-26) | Potency (MKL-1) | Potency (MKL-2) | Potency (UISO) | Potency (WaGa) | Potency (C33A) | Potency (CAOV3) | Potency (CASKI)

O=C(O)CN(CCOCCOCCN(CC(=O)O)CC(=O)O)CC(=O)O
inactive: activity change, negative = cytotoxicity (MCC-13) -0.433% [at 0.597 µM] | activity change, negative = cytotoxicity (MCC-26) 19.1% [at 0.597 µM] | activity change, negative = cytotoxicity (MKL-1) 14.4% [at 0.597 µM] | activity change, negative = cytotoxicity (MKL-2) 9.35% [at 0.597 µM] | activity change, negative = cytotoxicity (UISO) 21.4% [at 0.597 µM] | activity change, negative = cytotoxicity (WaGa) 12.3% [at 0.597 µM] | activity change, negative = cytotoxicity (C33A) 11.2% [at 0.462 µM] | activity change, negative = cytotoxicity (CAOV3) 7.4% [at 0.462 µM] | activity change, negative = cytotoxicity (CASKI) 2.67% [at 0.462 µM]

COc1ccc(CN(CCN(C)C)c2ccccn2)cc1
inactive: Potency (MCC-13) | Potency (MCC-26) | Potency (MKL-1) | Potency (MKL-2) | Potency (UISO) | Potency (WaGa) | Potency (C33A) | Potency (CAOV3) | Potency (CASKI)

O=C(O)CN(CCN(CC(=O)O)CC(=O)O)CCN(CC(=O)O)CC(=O)O
inactive: Potency (MCC-13) | Potency (MCC-26) | Potency (MKL-1) | Potency (MKL-2) | Potency (UISO) | Potency (WaGa) | Potency (C33A) | Potency (CAOV3) | Potency (CASKI)

CCCNC(C)C(=O)Nc1ccccc1C (configuration not stated)
inactive: Potency (MCC-13) | Potency (MCC-26) | Potency (MKL-1) | Potency (MKL-2) | Potency (UISO) | Potency (WaGa) | Potency (C33A) | Potency (CAOV3) | Potency (CASKI)

C[C@]12CCC(=O)C=C1CC[C@@H]1[C@@H]2C(=O)C[C@@]2(C)[C@H]1CC[C@]2(O)C(=O)CO
inactive: Potency (MCC-13) | Potency (MCC-26) | Potency (MKL-1) | Potency (MKL-2) | Potency (UISO) | Potency (WaGa) | Potency (C33A) | Potency (CAOV3) | Potency (CASKI)

C#CCN(C)CCCOc1ccc(Cl)cc1Cl
inactive: Potency (MCC-13) | Potency (MCC-26) | Potency (MKL-1) | Potency (MKL-2) | Potency (UISO) | Potency (WaGa) | Potency (C33A) | Potency (CAOV3) | Potency (CASKI)

CN=C(NC#N)NCCSCc1nc[nH]c1C
inactive: Potency (MCC-13) | Potency (MCC-26) | Potency (MKL-1) | Potency (MKL-2) | Potency (UISO) | Potency (WaGa) | Potency (C33A) | Potency (CAOV3) | Potency (CASKI)

Cc1nc2c([nH]1)c(=O)n(C)c(=O)n2Cc1ccco1
inactive: Potency (MCC-13) | Potency (MCC-26) | Potency (MKL-1) | Potency (MKL-2) | Potency (UISO) | Potency (WaGa) | Potency (C33A) | Potency (CAOV3) | Potency (CASKI)

Cc1cccc(C)c1NC(=O)C(C)N (configuration not stated)
inactive: Potency (MCC-13) | Potency (MCC-26) | Potency (MKL-1) | Potency (MKL-2) | Potency (UISO) | Potency (WaGa) | Potency (C33A) | Potency (CAOV3) | Potency (CASKI)
